The values below come from PubChem BioAssay (Tox21).

Results filed as inconclusive are left out. Entries that show only a call come without a potency. A number with no mark means an inactive call. Activity calls are given as the source filed them. The call rests on the fitted dose curve.

Sequence of Retinoic acid receptor RXR-alpha (Homo sapiens) (P19793 whole entry, looked up): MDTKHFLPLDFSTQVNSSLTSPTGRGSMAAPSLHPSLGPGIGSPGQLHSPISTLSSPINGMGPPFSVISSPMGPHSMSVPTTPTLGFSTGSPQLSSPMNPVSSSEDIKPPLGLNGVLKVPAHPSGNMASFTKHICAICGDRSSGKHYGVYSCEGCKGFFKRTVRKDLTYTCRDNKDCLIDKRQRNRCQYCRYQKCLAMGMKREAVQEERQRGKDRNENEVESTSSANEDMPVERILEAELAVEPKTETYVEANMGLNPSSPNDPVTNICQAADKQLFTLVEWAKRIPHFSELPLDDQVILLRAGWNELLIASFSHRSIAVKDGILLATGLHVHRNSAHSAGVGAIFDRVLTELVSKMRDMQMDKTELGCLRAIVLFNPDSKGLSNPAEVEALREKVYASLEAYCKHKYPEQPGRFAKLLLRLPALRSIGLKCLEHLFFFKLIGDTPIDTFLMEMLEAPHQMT

Test system in one assay: not listed separately
Put plainly: qHTS assay to identify small molecule agonists of the AP-1 signaling pathway (AID 1159526). Particulars: ME-180 (cervical carcinoma) AP-1-bla reporter, beta-lactamase FRET ratio, 5 h; series mostly up to 76.8 µM.
On to `CC(COc1ccc(C(C)(C)C)cc1)OS(=O)OCCCl` (configuration not stated), for which the outcome was inactive.
With `Cc1ccc(Nc2nccc(N(C)c3ccc4c(C)n(C)nc4c3)n2)cc1S(N)(=O)=O`, the outcome was inactive.
Regarding `CCOCCn1c(C2CCN(CCc3ccc(C(C)(C)C(=O)O)cc3)CC2)nc2ccccc21`, the result was inactive.
Turning to `CCCC(=O)O[C@]1(C(=O)COC(=O)CC)CC[C@H]2[C@@H]3CCC4=CC(=O)CC[C@]4(C)[C@H]3[C@@H](O)C[C@@]21C`, the activation was -6.02% [at 15.8 µM].
Take `Oc1ccc(Nc2ccccc2)cc1`: the outcome was inactive.
Still for that read-out and setting: to `O=C(O)c1ccccc1NCCc1ccccc1` belongs “inactive”.
On to `CCC(C)(C)C1CCC(O)CC1` (configuration not stated), for which the result was inactive.
As to `COC(=O)CC(=O)C(C)(C)C`, the result was inactive.
Regarding `Fc1ccccc1[C@@H](F)COC1CCC(Nc2ncnc3[nH]ncc23)CC1` (some centres not stated), the result was inactive.
With `COCc1c(C(C)C)nc(C(C)C)c(/C=C/[C@@H](O)C[C@@H](O)CC(=O)O)c1-c1ccc(F)cc1`, the outcome was inactive.
The same measure, in the same setting: the entry for `CCNC(=O)N1CCN(CCCC(c2ccc(F)cc2)c2ccc(F)cc2)CC1` is “inactive”.
The same measure, in the same setting: to `O=C(Nc1ccccc1)Nc1ccccc1` belongs “inactive”; to `CCOC(=O)N1CCC(n2c(=O)[nH]c3cc(Cl)ccc32)CC1`, “inactive”; to `CCn1cc(C(=O)O)c(=O)c2cc(F)c(N3CCNCC3)nc21`, “inactive”.
In the case of `CC(=O)OCC(=O)[C@@]12OC(C)(C)O[C@@H]1C[C@H]1[C@@H]3C[C@H](F)C4=CC(=O)C=C[C@]4(C)[C@@]3(F)[C@@H](O)C[C@@]12C`, the outcome was inactive.
For `CN(C)C(=O)Nc1ccc(Oc2ccc(Cl)cc2)cc1`, the result was inactive.
Regarding `Nc1ccc(Cl)cc1[N+](=O)[O-]`, the result was inactive.
Take `Brc1cc(-c2ccc(Br)c(Br)c2Br)cc(Br)c1Br`: the outcome was inactive.
In the case of `O=C(O)C(Cc1cc(I)c(O)c(I)c1)c1ccccc1` (configuration not stated), the result was inactive.
Consider `CC(C)(C)C(=O)C(Oc1ccc(Cl)cc1)n1ccnc1` (configuration not stated), for which the result was inactive.
Turning to `C=CCOC(=O)/C=C\C(=O)OCC=C`, the result was inactive.
Same read-out and setting: to `COC(=O)c1cc(S(N)(=O)=O)ccc1OC` belongs “inactive”; to `COc1ccc(CCC(=O)c2c(O)cc(O[C@@H]3O[C@H](CO)[C@@H](O)[C@H](O)[C@H]3O[C@@H]3O[C@@H](C)[C@H](O)[C@@H](O)[C@H]3O)cc2O)cc1O`, “inactive”; to `O=C(O)Cc1ccc(-c2ccccc2)cc1`, “inactive”.
As to `CC(CCO)CCc1ccccc1` (configuration not stated), the result was inactive.
On the same count and under the same terms, to `COC(=O)c1cc(Cl)ccc1NS(=O)(=O)C(F)(F)F` belongs “inactive”; to `O=C(C(=O)c1ccccc1)c1ccccc1`, “inactive”; to `Cc1oncc1C(=O)Nc1ccc(C(F)(F)F)cc1`, “inactive”.
`C[Si]1(C)O[Si](C)(C)O[Si](C)(C)O1`: the outcome was inactive.
`N#C/C(=C1\SCC(c2ccccc2Cl)S1)n1ccnc1` (configuration not stated): the result was inactive.

The next assay addresses Retinoic acid receptor RXR-alpha (Homo sapiens) (UniProt P19793). Nature of the assay: qHTS assay to identify small molecule agonists of the RXR signaling pathway (AID 1159527). Further: nearly all actives have a fitted effect of over 35% in size. The settings on record: HEK293T RXRa-UAS-bla, beta-lactamase ratio, 16 h; series mostly up to 76.8 µM. Summed up:
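Agonist-mode beta-lactamase reporter assay: HEK 293T RXR-alpha-UAS-bla cells treated 16 hr at 37 C with compounds, 9-cis retinoic acid as positive control. LiveBLAzer FRET substrate, 405 nm excitation, 460/530 nm emission.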
As for `CCOCCn1c(C2CCN(CCc3ccc(C(C)(C)C(=O)O)cc3)CC2)nc2ccccc21`, the Potency entry is “inactive”.
Regarding `CCCC(=O)O[C@]1(C(=O)COC(=O)CC)CC[C@H]2[C@@H]3CCC4=CC(=O)CC[C@]4(C)[C@H]3[C@@H](O)C[C@@]21C`, the activation was 11.5% [at 15.8 µM].
With `CC(=O)[C@H]1CC[C@H]2[C@@H]3C[C@H](C)C4=CC(=O)CC[C@]4(C)[C@H]3[C@@H](O)C[C@]12C`, the Potency entry was “inactive”.
The same measure, in the same setting: to `COCc1c(C(C)C)nc(C(C)C)c(/C=C/[C@@H](O)C[C@@H](O)CC(=O)O)c1-c1ccc(F)cc1` belongs “inactive”; to `CCOC(=O)N1CCC(n2c(=O)[nH]c3cc(Cl)ccc32)CC1`, “inactive”; to `CCn1cc(C(=O)O)c(=O)c2cc(F)c(N3CCNCC3)nc21`, “inactive”.
Same read-out and setting: to `CC(=O)OCC(=O)[C@@]12OC(C)(C)O[C@@H]1C[C@H]1[C@@H]3C[C@H](F)C4=CC(=O)C=C[C@]4(C)[C@@]3(F)[C@@H](O)C[C@@]12C` belongs “inactive”; to `O=C(O)C(Cc1cc(I)c(O)c(I)c1)c1ccccc1` (configuration not stated), “inactive”.
On the same count and under the same terms, to `CC(C)(C)C(=O)C(Oc1ccc(Cl)cc1)n1ccnc1` (configuration not stated) belongs “inactive”; to `CCC(C(=O)OCCN(CC)CC)c1ccccc1` (configuration not stated), “inactive”; to `COC(=O)c1cc(S(N)(=O)=O)ccc1OC`, “inactive”.
For `CC(CCO)CCc1ccccc1` (configuration not stated), the Potency result is “inactive”.
Consider `COC(=O)c1cc(Cl)ccc1NS(=O)(=O)C(F)(F)F`, for which the Potency entry is “inactive”.
Take `O=C(C(=O)c1ccccc1)c1ccccc1`: the Potency entry was “inactive”.
Turning to `Cc1oncc1C(=O)Nc1ccc(C(F)(F)F)cc1`, the Potency entry was “inactive”.
As to `C[Si]1(C)O[Si](C)(C)O[Si](C)(C)O1`, the Potency entry was “inactive”.
As for `CCCCC/C(=C\c1ccccc1)CO`, the Potency result was “inactive”.
